In PubChem BioAssay (NCATS):
Results filed as inconclusive are left out. Active and inactive are the calls of the source. Calls follow the shape of the dose curve; as a rule, active = well fitted curve in the direction sought with a large enough effect; inconclusive = small, poorly fitted or top-dose-only effect, or another doubt; inactive = no such curve, though single readings can be large; an effect the other way counts as inactive or inconclusive.

Assays:
[1] = system: Zika virus NS2B-NS3 protease (linked construct); assay: Primary screen NINDS Rhodamine qHTS for Zika virus inhibitors (AID 1347160); also: nearly all actives have a fitted effect of over 55% in size; also: potency is read from the fitted curve at half-maximal effect
Procedure, shortened: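 Each compound, titrated, sat 15 min with 25 nM linked protease before 1.5 microM Rhodamine110 substrate went in. Fluorescence gain over the next 15 min, in pH 8.0 Tris with Tween 20, gave Hill-fitted curves.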

[2] = OV-KATE Cancer Cell Toxicity qHTS against the NCATS CANVASS Library (AID 1347345); also: potency is read from the fitted curve at half-maximal effect
Procedure, shortened: (§1)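 Viability read-out: CellTiter-Glo luminescence after 72 h compound exposure at 37 °C/5% CO2. Cells plated at 1000/well, 4 h pre-incubation; 11-point titration. Bortezomib served as control.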

[3] = HPAF-II Cancer Cell Toxicity qHTS against the NCATS CANVASS Library (AID 1347346); also: nearly all actives have a fitted effect of over 55% in size; also: potency is read from the fitted curve at half-maximal effect
Procedure, shortened: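 First, HPAF-II cells are plated (1000 cells/well) and held 4 h at 37 degrees C. Next, compounds are pin-transferred as an 11-point series. After 72 h, CellTiter-Glo is added and luminescence measured.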

[4] = UWB1.289 Cancer Cell Toxicity qHTS against the NCATS CANVASS Library (AID 1347347); also: nearly all actives have a fitted effect of over 60% in size; also: potency is read from the fitted curve at half-maximal effect
Procedure, shortened: as §1

[5] = Panc-1005 Cancer Cell Toxicity qHTS against the NCATS CANVASS Library (AID 1347349); also: nearly all actives have a fitted effect of over 60% in size; also: potency is read from the fitted curve at half-maximal effect
Procedure, shortened: as §1

[6] = SW1088 Cancer Cell Toxicity qHTS against the NCATS CANVASS Library (AID 1347350); also: nearly all actives have a fitted effect of over 75% in size; also: potency is read from the fitted curve at half-maximal effect
Procedure, shortened: as §1

[7] = COV-362 Cancer Cell Toxicity qHTS against the NCATS CANVASS Library (AID 1347352); also: potency is read from the fitted curve at half-maximal effect
Procedure, shortened: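 First, 1000 cells go into each well and rest for 4 hours. Next, an 11-point dilution range is pinned in. Plates then incubate 72 hours before CellTiter-Glo addition and luminescence reading.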

[8] = HEK293 18hr Apoptosis Induction qHTS against the NCATS CANVASS Library (AID 1347357); also: potency is read from the fitted curve at half-maximal effect
Procedure, shortened: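 Cells seeded at 500/well in DMEM + 10% FBS. Compounds pinned, 11 concentrations. 18 h, 37 degrees C/5% CO2. Caspase-Glo 3/7 added, 15 min RT dark, luminescence read.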

[9] = HEK293 24hr Apoptosis Induction qHTS against the NCATS CANVASS Library (AID 1347359); also: potency is read from the fitted curve at half-maximal effect
Procedure, shortened: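 HEK293 cells (500/well, DMEM + 10% FBS) were exposed to compounds in an 11-point series for 24 hours at 37 degrees C, then caspase-3/7 activity was read by Caspase-Glo DEVD luciferase luminescence after 15 min.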

[10] = HEK293 12hr Apoptosis Induction qHTS against the NCATS CANVASS Library (AID 1347361); also: potency is read from the fitted curve at half-maximal effect
Procedure, shortened: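 Cells are seeded, dosed with an 11-point compound series and incubated 12 hours. Caspase-3/7 activity is detected by luminescent DEVD-substrate reagent after 15 minutes at room temperature.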

[11] = target: Luciferin 4-monooxygenase (Photinus pyralis) (UniProt P08659); assay: Firefly luciferase counterscreen qHTS: Assay Interference Panel against the NCATS CANVASS Library (AID 1347363); also: series mostly up to about 57 µM
Sequence of Luciferin 4-monooxygenase (Photinus pyralis) (P08659 whole entry, looked up): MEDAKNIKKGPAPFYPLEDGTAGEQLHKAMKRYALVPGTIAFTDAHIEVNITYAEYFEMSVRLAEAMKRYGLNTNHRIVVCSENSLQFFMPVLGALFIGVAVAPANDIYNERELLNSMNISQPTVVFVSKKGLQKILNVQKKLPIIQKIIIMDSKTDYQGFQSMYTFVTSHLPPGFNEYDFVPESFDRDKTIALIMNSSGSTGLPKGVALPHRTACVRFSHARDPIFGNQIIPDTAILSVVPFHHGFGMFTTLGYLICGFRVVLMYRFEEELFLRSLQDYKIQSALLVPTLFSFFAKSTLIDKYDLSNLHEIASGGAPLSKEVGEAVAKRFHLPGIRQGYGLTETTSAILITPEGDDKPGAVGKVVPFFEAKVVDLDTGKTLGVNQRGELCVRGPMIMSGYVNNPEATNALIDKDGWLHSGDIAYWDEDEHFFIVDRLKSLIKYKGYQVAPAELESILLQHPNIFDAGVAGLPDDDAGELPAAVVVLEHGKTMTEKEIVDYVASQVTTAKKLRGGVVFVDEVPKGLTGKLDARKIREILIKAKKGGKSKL
Procedure, shortened: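 Purified P. pyralis luciferase was added to compounds (11-point series) preincubated 15 min at room temperature with substrate containing 0.013 mM D-luciferin and 0.013 mM ATP; luminescence was read after 5 min.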

[12] = KB-3-1 Cancer Cell Toxicity qHTS against the NCATS CANVASS Library (AID 1347366); also: nearly all actives have a fitted effect of over 75% in size; also: potency is read from the fitted curve at half-maximal effect
Procedure, shortened: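 Luminescence from CellTiter-Glo (10 min, room temperature) measured KB-3-1 viability after 72 hr compound exposure at 37C. Cells were seeded at 500/well and tested in an 11-point series.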

[13] = MCF7 Cancer Cell Toxicity qHTS against the NCATS CANVASS Library (AID 1347369); also: potency is read from the fitted curve at half-maximal effect
Procedure, shortened: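 Cells seeded at 500/well, then compound pinned. Plates incubated 72 hr at 37C, 5% CO2. CellTiterGlo added; luminescence read.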

[14] = qHTS for ATAD5 Antagonist screened against the NCATS CANVASS Library (AID 1347370); also: nearly all actives have a fitted effect of over 65% in size; also: potency is read from the fitted curve at half-maximal effect
Procedure, shortened: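 Compounds (11-point) co-dosed with 10 µM 5-FUrd for 16 h at 37 °C onto HEK293T-ATAD5 luciferase reporter cells. Viability measured by CellTiter-Fluor fluorescence, then ATAD5 reporter signal by luminescence.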

[15] = J3T Cancer Cell Toxicity qHTS against the NCATS CANVASS Library (AID 1347371); also: potency is read from the fitted curve at half-maximal effect
Procedure, shortened: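 Luminescence from CellTiterGlo, reporting cellular ATP, serves as the viability measure after 72 hr compound treatment of J3T canine glioma cells seeded at 500 cells/well.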

[16] = target: Nuclear receptor subfamily 1 group I member 3 (Homo sapiens) (UniProt Q14994); assay: qHTS for Constitutive Androstane Receptor (CAR) Agonist screened against the NCATS CANVASS Library (AID 1347373);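 also: every well also contained 1.5 µM PK11195 alongside the test compound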
Sequence of Nuclear receptor subfamily 1 group I member 3 (Homo sapiens) (Q14994 whole entry, looked up): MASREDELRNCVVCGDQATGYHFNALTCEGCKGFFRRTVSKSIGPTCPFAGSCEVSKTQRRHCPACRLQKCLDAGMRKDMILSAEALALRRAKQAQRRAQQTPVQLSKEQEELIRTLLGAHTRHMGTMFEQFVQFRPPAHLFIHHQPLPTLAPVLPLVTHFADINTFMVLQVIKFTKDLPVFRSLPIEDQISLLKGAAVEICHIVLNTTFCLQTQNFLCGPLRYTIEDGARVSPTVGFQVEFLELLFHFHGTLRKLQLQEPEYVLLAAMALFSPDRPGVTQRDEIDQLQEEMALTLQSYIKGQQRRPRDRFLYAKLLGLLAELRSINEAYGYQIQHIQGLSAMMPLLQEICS
Procedure, shortened: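 Cells were plated and allowed to attach for 4hr, then dosed with compound in an 11-point series alongside 1.5uM PK11195. After 24hr at 37C, viability was measured fluorometrically and CAR-driven CYP2B6 reporter luminescence was recorded.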

[17] = 10-beta competent E. coli microbial cell viability qHTS against the NCATS CANVASS Library (AID 1347376); also: series mostly up to about 46 µM
Procedure, shortened: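 Bacterial suspension diluted to 0.2 OD was dosed with compounds, 11-point series, then held overnight at 37C. BacTiter-Glo reagent was added, and after 20 min at room temperature ATP-dependent luminescence was measured.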

[18] = qHTS for Inflammasome Signaling Inhibitors: IL-1-beta AlphaLISA screen against the NCATS CANVASS Library (AID 1347379);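 also: human THP-1 cells primed with LPS then triggered with ATP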
Procedure, shortened: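 Secreted IL-1B from human THP-1 cells quantified by AlphaLISA 16 hr after compound addition (final up to 57.5 uM). A 1 hr compound pretreatment preceded inflammasome activation with 250 ng/mL LPS plus 1.25 mM ATP (final).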

[19] = Inflammasome Signaling qHTS Counterscreen: IL-1-beta AlphaLISA counterscreen against the NCATS CANVASS Library (AID 1347381);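 also: cell-free check with purified IL-1β in medium and no THP-1 cells; series mostly up to about 57 µM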
Procedure, shortened: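 Purified IL-1-beta (4 pg/well) + compound, 11-pt conc. series; acceptor beads 6 ug/mL + biotin-Ab 0.6 nM final, 1 h RT; SA-donor 24 ug/ml final, 30 min dark RT; read ex 680/em 615.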

[20] = Vero-766 cells viability qHTS against the NCATS CANVASS Library: Counterscreen for Zika virus inhibition assay (AID 1347394); also: nearly all actives have a fitted effect of over 60% in size; also: potency is read from the fitted curve at half-maximal effect
Procedure, shortened: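 Vero 766, no virus; 1000 cells/well; o/n attach; cpd 11-pt; 72 h, 37C, 5% CO2; CTG luminescence; cell-free media wells = 100% inhibition.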

Measured: Potency

O=C(O)CC1OC(=O)c2c(O)cccc21 (stereo not given)
inactive: all assays above

C=C1C[C@@]23C=CC(=O)[C@@](C)(CCC(=O)Nc4c(O)ccc(C(=O)O)c4O)C2C[C@@H]1CC3O (stereo not given in full)
active: [1] 49.3 µM
not listed: [5]
inactive: all other assays above

O=Cc1ccc2n1C[C@@]1(OC2)O[C@H](CO)[C@@H](O)[C@@H]1O
inactive: all assays above

C=C1/C=C\C(CCC)=C\c2csc(n2)C(C)NC(=O)C[C@@]2(CC(=O)O)CCC(=C)[C@H](C1)S2 (stereo not given in full)
active: [1] 2.77 µM
inactive: all other assays above

CC(C)=CCC[C@@H](C)[C@@H]1CC[C@@]2(C)C[C@H]3C(C)=CC(=O)[C@@H]3/C(C=O)=C\C[C@H]12
inactive: [11] | [16] | [17] | [19]
active: [1] 44 µM | [2] 9.41 µM | [3] 5.95 µM | [4] 6.66 µM | [5] 7.49 µM | [6] 2.66 µM | [7] 11.8 µM | [9] 26.4 µM | [12] 10.5 µM | [18] 17.2 µM | [20] 20.9 µM

C=C(C)C(=O)O[C@H]1C[C@H](C)[C@@H](OC(C)=O)CC[C@@]2(C)O[C@@H]2[C@H]2OC(=O)C(COC(C)=O)=C12
inactive: [7] | [11] | [16] | [17] | [19]
active: [1] 31.1 µM | [2] 4.2 µM | [3] 11.9 µM | [4] 6.66 µM | [5] 6.68 µM | [6] 8.41 µM | [8] 9.35 µM | [10] 9.35 µM | [13] 23.4 µM | [14] 16.6 µM | [15] 6.62 µM | [18] 9.68 µM

CO[C@H]1/C=C/CC[C@@H](S[C@@H]2O[C@H](CO)[C@@H](O)[C@H](O)[C@H]2O)CC(=O)O[C@@H](/C(C)=C/[C@H](C)C(=O)CCCC2CC(=O)NC(=O)C2)[C@@H](C)[C@@H]1O
active: [2] 3.75 µM | [3] 8.41 µM | [4] 2.98 µM | [5] 4.21 µM | [12] 20.9 µM | [14] 4.17 µM | [18] 30.6 µM
not listed: [6] | [7] | [13] | [15] | [16]
inactive: all other assays above

CC(C)=CCC/C(C)=C/Cc1c(O)c(CC=C(C)C)c(O)c2c(=O)c3cc(O)ccc3oc12
active: [1] 9.84 µM | [2] 2.36 µM | [3] 13.3 µM | [4] 8.38 µM | [5] 14.9 µM | [6] 9.43 µM | [7] 18.8 µM | [13] 16.5 µM | [14] 13.2 µM | [20] 26.3 µM
inactive: [8] | [9] | [10] | [11] | [15] | [16] | [17] | [19]

C[C@@H](O)[C@H]1OC(=O)C=C2[C@]3(C)[C@H]4[C@H](OC(=O)[C@@]4(C)[C@@H](O)[C@H]4O[C@H]43)[C@H]3O[C@@]231
active: [2] 3.34 µM | [3] 3.35 µM | [4] 2.65 µM | [5] 2.11 µM | [7] 1.88 µM | [12] 1.48 µM | [15] 3.32 µM | [18] 12.2 µM | [20] 9.33 µM
not listed: [6] | [13]
inactive: all other assays above

CC(=O)[C@@H]1[C@@H](O)C[C@H]2[C@]3(C)CC[C@H]4C(C)(C)CCC[C@]4(CO)[C@H]3C[C@H]3OC(=O)[C@@H]1[C@@]32C
active: [1] 55.3 µM
not listed: [4]
inactive: all other assays above

CC(=O)O[C@@H]1C=C2C(=O)OC[C@]2(O)[C@@]2(C)CCCC(C)(C)[C@H]12
active: [1] 19.6 µM | [2] 5.94 µM | [3] 13.3 µM | [4] 10.6 µM | [5] 6.68 µM | [6] 5.3 µM | [7] 8.38 µM | [8] 26.4 µM | [18] 10.9 µM | [20] 16.6 µM
inactive: [11] | [16] | [17] | [19]
